This is a sample that favours compounds with a hit; in the whole collection about 2.2% have one here.
APP transl inh – APP translation inhibition. inhibition, % at 2 µM. SH-SY5Y APP 5'UTR-luciferase reporter, luminescence. 190,000 compounds, 0.82% hits;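 active = inhibition above a set limit, derived from the sample mean plus 3 SD, cut at about 45% in these data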
IEC-6 cytotox – counter-screen for KLF5 inhibitors: cytotoxicity in IEC-6 cells | IEC-6 cytotoxicity, luminescence viability | 290,000 compounds, 0.78% hits | inhibition, % at 5 µM | AID 1825; in the data active = inhibition above about 22%;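 also: 0% = plate median of test compound wells and 100% = cytotoxic reference compound wells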
Ba/F3 V617F tox – loss of viability in JAK2V617F-driven Ba/F3 cells. inhibition, % at 5.6 µM. 220,000 compounds, 1.1% hits. AID 1446. Ba/F3 EpoR-JAK2V617F viability, ATP luminescence;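 active = inhibition above the campaign mean plus 3 SD over all tested compounds, cut at about 24% in these data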;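 also: cytokine-independent growth of Ba/F3 cells driven by EpoR plus mutant JAK2; 0% = DMSO-treated cells and 100% = JAK inhibitor I control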
KLF5 inhibitor – kruppel-like factor 5 inhibition; DLD-1 KLF5 promoter-luciferase reporter, luminescence; 290,000 compounds, 0.23% hits; inhibition, % at 5 µM; AID 1700;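 active = inhibition above a per-plate limit of that plate's mean compound inhibition plus 3 SD, cut at about 60% in these data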;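 also: 0% = DMSO wells and 100% = LY294002 at 200 µM; higher means less KLF5 promoter-driven luciferase light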
BaF3 parental – parental Ba/F3 viability inhibition as JAK2V617F counter-screen | inhibition, % at 5.6 µM | 220,000 compounds, 1.1% hits | CellTiter-Glo ATP luminescence;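 active = inhibition above a per-campaign cutoff, the mean inhibition of all tested compounds plus 3 SD, cut at about 27% in these data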;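 also: 0% = DMSO wells and 100% = JAK Inhibitor I control wells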
aSyn UTR inh – MLPCN primary screen, SNCA 5' untranslated region; alpha-synuclein 5'UTR reporter, inhibitor activity; 300,000 compounds, 0.82% hits; inhibition, % (tested at 7.5 µM); in the data active = inhibition above about 60%;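 also: H4 neuroglioblastoma cells stably carrying SNCA 5'UTR luciferase fusion; 0% = DMSO wells and 100% = positive control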
Starred values were filed as active, the others as inactive; / = no result given.

SMILES	APP transl inh	IEC-6 cytotox	Ba/F3 V617F tox	KLF5 inhibitor	BaF3 parental	aSyn UTR inh
COc1cc(NC(=O)NCC2CCN(Cc3ccccc3F)CC2)cc(OC)c1	/	3	/	-26	/	8
COc1ccccc1NC(=O)C(CC=C(Cl)Cl)C(C)=O (configuration not stated)	5	4	-7	2	39*	0
CCCCN(CC)CCNC(=O)c1cc2c(-c3ccc(Cl)cc3)nn(C)c2s1	/	4	/	-26	/	79*
CCCOc1ccc(-c2nnc(-c3ccco3)o2)cc1	-104	-1	-2	-69	2	65*
CC1CCN(c2ccc([N+](=O)[O-])cc2C(=O)O)CC1	-15	-3	-1	-38	4	21
COC(=O)Cc1ccc(OC(=O)CCS(=O)(=O)c2ccc(Cl)cc2)cc1	/	/	/	/	/	6
CCc1c(C)[nH]n(-c2nc(-c3ccccc3)cs2)c1=O	-34	2	-4	-43	3	-21
CN(Cc1cnc2nc(N)nc(N)c2n1)c1ccc(C(=O)N[C@@H](CCC(=O)O)C(=O)O)cc1	/	/	/	/	/	78*
O=C(NC(=O)c1ccccc1O)c1ccc2c(c1)CCO2	/	6	1	-79	1	-48
O=C(Nc1ccc2oc(-c3ccncc3)nc2c1)c1ccccc1	-1	-2	-3	-32	0	-17
COc1ccc(C(=O)c2cc([N+](=O)[O-])ccc2N2CCCC2)cc1	61*	-4	5	-5	13	7
Oc1c(N=Nc2ccccn2)ccc2ccccc12	82*	12	12	9	4	74*
CCOC(=O)c1c(NC(=O)CSc2ncccn2)sc2c1CCN(Cc1ccccc1)C2	9	4	5	18	39*	-11
CCOc1cccc2sc(N(CCCN(C)C)C(=O)c3ccc(S(=O)(=O)N(CC)Cc4ccccc4)cc3)nc12	/	-6	/	-12	/	71*
O=C(Nc1nc2ccc(F)cc2s1)c1ccccn1	-30	71*	6	60	13	102*
CC(=O)C1=NN(c2ccccc2)C(c2cccs2)N1c1ccccc1 (configuration not stated)	10	-3	22	-41	43*	/
CC(C)(C)Nc1nc(C(N)=O)nc(N2CCOCC2)n1	60*	9	-1	-48	1	10
CCN1C(=C(C#N)C#N)C=Cc2cc(C)ccc21	-11	12	0	6	3	-17
Cc1ccc(N2C(=O)C3C4C=CC(CC4)C3C2=O)cc1[N+](=O)[O-] (configuration not stated)	/	3	/	-55	/	-5
O=c1c2cccc3c2c(nn1CN1CCOCC1)-c1ccccc1-3	11	13	6	-19	28*	19
CC(=O)c1cccc(NC(=O)CSc2ccc(-c3ccccn3)nn2)c1	/	-3	/	-16	/	69*
Cc1nc2ccccc2n1CC(=O)NC(C)C1CC2CCC1C2 (configuration not stated)	-8	4	40*	-4	49*	-6
COc1ccc(C(=O)N/N=C\c2coc3ccccc3c2=O)cc1	/	-7	-2	-32	0	-4
CN1CCN(S(=O)(=O)c2ccc(N3CCN(C(c4ccccc4)c4ccccc4)CC3)nc2)CC1	-20	-2	1	3	4	0
Cc1ccc(NC2=CC(=O)C(=O)c3ccccc32)cc1	-30	2	4	-57	10	103*
SMILES	APP transl inh	IEC-6 cytotox	Ba/F3 V617F tox	KLF5 inhibitor	BaF3 parental	aSyn UTR inh
COc1ccc(NS(=O)(=O)c2cccc(C(=O)NCC3(N(C)C)CCCCC3)c2)cc1	/	/	/	/	/	-8
CCOC(=O)COc1ccc2c(c1)c(C(C)=O)c(C)n2-c1ccc(OC)cc1	/	-3	/	4	/	-10
COc1ccccc1NC(=O)COC(=O)c1ccccc1OCC(=O)Nc1ccc(SC(F)F)cc1	-18	-3	-3	-11	6	-13
N#CC(C#N)=C1C=CC=CN1/C(=C\c1ccco1)C(=O)c1ccc(Cl)cc1	96*	9	1	2	2	/
O=C(NCCC1=CCCCC1)C1CCC(CNc2nc(=S)[nH]c3ccccc23)CC1 (configuration not stated)	18	-2	1	-2	8	99*
CN1C(=O)/C(=C/c2ccccc2Cl)Sc2ccc(C(=O)NCc3cccnc3)cc21	-25	0	1	-2	8	3
O=C(OCCN1C(=O)c2cccc3c(N4CCOCC4)ccc(c23)C1=O)c1ccc(Cl)cc1	50*	-4	-2	-2	4	53
BrC(/C=C\c1ccccc1)=N/Nc1nc(N2CCOCC2)nc(N2CCOCC2)n1	27	-4	-1	-19	-2	-27
CCN=C1S/C(=C\c2cn(CC(=O)NCc3ccco3)c3ccccc23)C(=O)N1CC	/	3	/	-16	/	65*
CCN(CC)S(=O)(=O)c1ccc(N/N=C/c2cccnc2)nc1	/	2	-3	-5	-2	8
N#Cc1c(-c2cccs2)cc(-c2cccs2)[nH]c1=O	/	-2	-3	-15	-2	0
O=C(Nc1ccc(C(=O)OC[C@@H]2CCCN3CCCC[C@H]23)cc1)c1cccc(Br)c1	14	5	-1	16	8	-3
C/C(=N\NC(=O)c1c[nH]c2ccccc12)c1ccccn1	47*	6	-2	-58	4	72*
COc1cccc2c1C(=O)c1c(O)c3c(c(O)c1C2=O)C[C@@](O)(C(=O)CO)C[C@@H]3O[C@H]1C[C@H](N)[C@H](O)[C@H](C)O1	95*	94*	102*	42	101*	109*
O=C(CCC(=O)NC1CCCCC1)Nc1cccnc1	/	0	/	-32	/	-8
O=C(O)Cc1c(C(=O)O)nnn1-c1ccc(Cl)cc1Cl	50*	-4	3	-16	6	7
COc1cc(/C=N/NC(=O)c2nc(-c3ccccc3)n(-c3ccccc3)n2)ccc1O	12	2	-1	-17	3	39
N#CC1=C2SCN(c3ccccc3)CN2C(=O)CC1c1cccs1 (configuration not stated)	16	2	0	0	1	-11
COc1ccc(C(=O)/C(C#N)=N/Nc2ccc([N+](=O)[O-])cc2)cc1	92*	18	0	4	7	102*
COc1cccc(NC(=O)CCC(=O)Nc2cc(OC)c(NC(=O)c3cccs3)cc2OC)c1	/	-3	/	-20	/	-4
CCOc1cc(/C=N/NC(N)=S)cc(Br)c1OCc1ccccc1C	-19	3	11	11	28*	-74
CC(C)CN(C(=O)COC(=O)c1nc(Cl)ccc1Cl)c1c(N)n(Cc2ccccc2)c(=O)[nH]c1=O	/	5	/	-19	/	6
Cc1nc2nc3c(c(=O)n2[nH]1)CCC3	17	-7	-1	-31	7	11
COc1ccc(C(=O)/C=C/C(=O)N(CC(=O)NC2CCCCC2)CC2CCCO2)c(O)c1 (configuration not stated)	71*	11	3	-2	4	73*
Cc1sc2ncnc(N/N=C/c3ccccc3O)c2c1C	77*	8	-6	17	2	106*
CN1CCN(c2ccc([N+](=O)[O-])cc2C(=O)c2ccccc2)CC1	12	1	3	-5	5	2

Compound activity (PubChem)
